Assay outcomes: PubChem, The Scripps Research Institute Molecular Screening Center
PREPL inh = PREPL enzyme inhibitors, primary screen, biochemical, fluorescence polarization; recombinant PREPL, fluorescence polarization activity-based probe; inhibition, % at 5.96 µM; hit rate 0.68% among 320,000;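 further: 0% = enzyme with DMSO and 100% = wells lacking enzyme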
Target sequence (Q4J6C6 whole entry, looked up): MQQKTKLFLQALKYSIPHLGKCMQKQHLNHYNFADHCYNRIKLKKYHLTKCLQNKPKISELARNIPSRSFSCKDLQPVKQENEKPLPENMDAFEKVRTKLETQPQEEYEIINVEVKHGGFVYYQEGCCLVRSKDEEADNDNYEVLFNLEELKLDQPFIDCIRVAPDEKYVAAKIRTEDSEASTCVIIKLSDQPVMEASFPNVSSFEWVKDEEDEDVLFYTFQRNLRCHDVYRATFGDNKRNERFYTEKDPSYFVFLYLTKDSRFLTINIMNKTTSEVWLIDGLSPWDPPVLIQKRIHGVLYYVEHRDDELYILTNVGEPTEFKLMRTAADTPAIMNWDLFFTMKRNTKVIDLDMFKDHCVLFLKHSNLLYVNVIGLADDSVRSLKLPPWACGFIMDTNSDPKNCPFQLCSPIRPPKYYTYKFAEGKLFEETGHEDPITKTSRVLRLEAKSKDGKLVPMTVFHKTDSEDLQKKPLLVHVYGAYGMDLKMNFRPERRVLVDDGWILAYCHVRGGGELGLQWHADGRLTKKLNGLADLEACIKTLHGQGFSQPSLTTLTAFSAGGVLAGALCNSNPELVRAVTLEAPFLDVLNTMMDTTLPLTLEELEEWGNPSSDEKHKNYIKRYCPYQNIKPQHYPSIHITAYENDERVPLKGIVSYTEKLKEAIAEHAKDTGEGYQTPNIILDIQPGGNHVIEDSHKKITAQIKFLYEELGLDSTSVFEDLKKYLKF
LYPLA1 counter = LYPLA1 inhibitors, primary screen, counter-screen for PME1 inhibitor project, biochemical, fluorescence polarization, FP-Rh probe ABPP | Acyl-protein thioesterase 1 (Homo sapiens), O75608 | recombinant LYPLA1 | inhibition, % at 5.9 µM | hit rate 0.16% among 320,000 | AID 2174, 2009;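 active means inhibition above the mean of all tested compounds plus 3 SD, set per campaign, cut at about 14% in these data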;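 further: inhibitors block serine hydrolase probe labeling of LYPLA1 so polarization falls; 0% = enzyme with DMSO and 100% = wells lacking LYPLA1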
LYPLA2 counter = LYPLA2 inhibitors, primary screen, counter-screen for PME1 inhibitor project, biochemical, fluorescence polarization, FP-Rh probe ABPP | hit rate 0.38% among 320,000 | recombinant LYPLA2 | inhibition, % at 5.9 µM;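 active means inhibition above the screen-wide mean plus 3 SD, limit set per campaign, cut at about 26% in these data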;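 further: 0% = LYPLA2 with DMSO and 100% = wells lacking LYPLA2 enzyme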
Fam108B counter = mouse Fam108B serine hydrolase inhibitors, primary screen, counter-screen for RBBP9 inhibitor project, biochemical, fluorescence polarization | recombinant Fam108B, FP-Rh probe fluorescence polarization | inhibition, % at 9.51 µM | hit rate 0.33% among 300,000 | AID 1947, 2009;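 active means inhibition above the screen mean inhibition plus 3 SD, computed separately per campaign, cut at about 18% in these data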;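 further: inhibitors lower polarization as less probe binds the enzyme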
GSTO1 counter = inhibitors of recombinant GSTO1, primary screen, counter-screen for RBBP9 inhibitor project, biochemical, fluorescence polarization. activity-based probe fluorescence polarization. inhibition, % at 5.96 µM. hit rate 1.1% among 300,000. Glutathione S-transferase omega-1 (Homo sapiens), P78417;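 active means inhibition above the campaign mean inhibition plus 3 SD, cut at about 35% in these data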;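 further: 0% = GSTO1-1 with DMSO and 100% = wells lacking GSTO1-1 enzyme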
PME-1 primary = PME-1 inhibitors via competitive probe labeling, primary screen, biochemical, fluorescence polarization, FP-Rh probe, HTS. recombinant PME-1. Protein phosphatase methylesterase 1 (Homo sapiens), Q9Y570. hit rate 0.53% among 320,000. inhibition, % at 5.9 µM. AID 2130, 2009;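 active means inhibition above the campaign mean of all compounds plus 3 SD, cut at about 26% in these data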;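 further: competitive labeling of PME-1 active site by serine hydrolase directed probe; 0% = PME-1 with DMSO and 100% = wells lacking PME-1 enzyme; inhibitors block probe labeling so polarization falls and inhibition rises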
PREPL confirm = human PREPL enzyme inhibitors, confirmation, biochemical, fluorescence polarization | shares compounds with PREPL inh | recombinant PREPL, fluorescence polarization activity probe | inhibition, % at 5.96 µM | hit rate 67% among 2,000 | AID 2803, 2010;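 further: 0% = protein with DMSO and 100% = wells lacking protein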
* = called active by the depositor; / = not tested or not shown. Compounds with a hit are over-represented: about 1.9% of the library has one in this group of screens. Unless noted, no stated cut-off is given here; in the data, active means inhibition above about 43%; inactive means the rest.

SMILES | PREPL inh | LYPLA1 counter | LYPLA2 counter | Fam108B counter | GSTO1 counter | PME-1 primary | PREPL confirm
Cc1ccccc1OCC(=O)Nc1ccc(N2CCN(C(=O)c3ccco3)CC2)cc1 | 58* | 6 | 3 | 6 | 1 | 0 | 48*
CCCn1c(=N)n(CC(=O)c2ccc(Cl)cc2)c2ccccc21 | 10 | -2 | 3 | 2 | 0 | 12 | /
Fc1cccc(CCN2CCNC[C@@H]2CC2CCCCC2)c1 | 44* | 3 | 3 | / | / | 1 | 42
Clc1ccc(C2=C3CCCCn4c(-c5ccccc5)c[n+](c43)C2)cc1 | 50* | 3 | 3 | 1 | -6 | -3 | 27
C(=N\Nc1nc2ccccc2[nH]1)/c1cccc2cccnc12 | 63* | 0 | -6 | 7 | -7 | 52* | 53*
Cc1ccccc1-c1nnnn1C1CCS(=O)(=O)C1 (stereo not given) | -4 | 5 | 5 | 2 | 2 | 0 | /
COc1cccc(-c2nc(N)nc(SC)c2C#N)c1 | 5 | 1 | 4 | -4 | 3 | 3 | /
COc1ccc(N2CCN(c3cc(C)nc4ccc(OC)cc34)CC2)cc1 | 43* | 1 | 6 | -1 | -11 | 1 | 50*
COc1ccccc1NC(=O)CCCCCN1C(=O)c2cccc([N+](=O)[O-])c2C1=O | -10 | -2 | -3 | 0 | -2 | 0 | /
Cc1ccc(OCC(O)Cn2c(=N)n(CCN3CCOCC3)c3ccccc32)cc1 (stereo not given) | 45* | 2 | -4 | 1 | 4 | -9 | 34
O=C1C=C(O)c2cccc3cccc1c23 | 1 | -1 | 0 | -2 | 7 | 0 | /
O=C(N/N=C1\C/C(=N\NC(=O)c2ccncc2)c2ccccc21)c1ccncc1 | 46* | -5 | 1 | 18 | 56* | -2 | 10
O=C(O)c1cccc2c1-c1ccccc1/C2=N\Nc1ccccc1 | 17 | 2 | 3 | 1 | 7 | 4 | /
Clc1ccc(-c2nc3cnccn3c2Nc2ccc3c(c2)OCO3)cc1 | 25 | 0 | -4 | 16 | 3 | 12 | /
CC[C@@H](C)[C@@H]1CN([C@@H](CN2CCC[C@H]2CN2C(N)=NC[C@H]2C(C)C)C(C)C)C(=N)N1CCCC1CCCC1 | 54* | / | / | / | / | / | 50*
CC(C)(CO)CN1CCC(n2nccc2NC(=O)C2CCCC2)CC1 | -3 | -1 | -2 | -2 | 1 | 0 | /
O=C(CN1C(=O)NC2(CCCCC2)C1=O)NNC(=O)C1CC1 | -5 | 2 | 1 | / | / | -5 | /
CCC1(c2ccc(F)cc2)NC(=O)N(CC(=O)N2CCN(C(=O)c3ccco3)CC2)C1=O (stereo not given) | 4 | / | / | / | / | / | /
C(=N\Nc1nc2ccccc2[nH]1)/c1c[nH]c2ccccc12 | 49* | 1 | 4 | 12 | -10 | 0 | 54*
CCCC(=O)N(Cc1cc(=O)[nH]c2ccccc12)c1cccc(C)c1 | -9 | -4 | 0 | -4 | -5 | 3 | /
Cc1ccc(N2C(=O)c3ccccc3C2C(=O)c2ccc(O)cc2O)cc1 (stereo not given) | 7 | -2 | 3 | 3 | -1 | -1 | /
O=C(CCC(=O)c1ccccc1)NCc1ccccc1 | -2 | 3 | 5 | 1 | 4 | 2 | /
COc1ccc(Cn2nnc3ccccc32)cc1 | 50* | 1 | 7 | -3 | 9 | -2 | 37
CNc1ccc(Br)cc(C(=O)/C=C/c2ccc(OC)cc2)c1=O | 0 | 1 | -2 | 10 | 28 | 13 | /
CCCc1nc(SCC(=O)Nc2nnc(SCC)s2)c2c(=O)n(C)c(=O)n(C)c2n1 | 20 | 2 | 10 | 3 | 8 | 2 | /
SMILES | PREPL inh | LYPLA1 counter | LYPLA2 counter | Fam108B counter | GSTO1 counter | PME-1 primary | PREPL confirm
O=C(COc1ccc(Cl)cc1)Nc1cc2c3c(c1)CC(=O)N3CCC2 | 47* | 0 | -1 | 2 | 9 | 2 | 35
O=[N+]([O-])c1ccc(C(O)CN=Cc2ccc(O)cc2O)cc1 (stereo not given) | 49* | -8 | -2 | 3 | 5 | -6 | 11
NC(=O)C1=C[C@@H](c2ccccc2)C[C@@H](OCc2ccc(CO)cc2)O1 | -2 | -2 | -6 | -4 | -6 | -2 | /
O=C(C[C@H]1C/C=C\C[C@@H](Cc2ccc(F)cc2)C(=O)OC[C@H]2CCCN2C1=O)N[C@@H](CO)Cc1ccccc1 | 60* | / | / | / | / | / | 51*
O=C(C1=C[C@@H](c2ccc(Br)cc2)C[C@@H](OCCCCO)O1)N1CCN(Cc2ccc3c(c2)OCO3)CC1 | 67* | 2 | 5 | 1 | 3 | 2 | 59*
Cc1[nH]n(-c2ccccc2)c(=O)c1N=Nc1ccc2c(c1)OCCO2 | 5 | 2 | 2 | -1 | -2 | 4 | /
O=[N+]([O-])c1ccc2c(c1)C(N1CCOCC1)/C(=C/COc1ccc(F)cc1)O2 (stereo not given) | 48* | 0 | 0 | -5 | -8 | 4 | 36
COc1ccccc1/C=N/NC(=O)c1cc2c(ccc3ccccc32)o1 | -7 | -12 | -9 | -5 | -4 | 3 | /
O=C1c2ccccc2CSc2c(O)cccc21 | 1 | -1 | 1 | 4 | 11 | -5 | /
COc1ccc(C)cc1Nc1n[n+](-c2ccccc2)c(-c2c(OC)ccc3ccccc23)s1 | 51* | 1 | -5 | 1 | 12 | 3 | 40
COCCn1c(=N)c(C(=O)NCCc2ccc(OC)cc2)cc2c(=O)n3cccc(C)c3nc21 | 23 | 0 | -2 | 1 | -1 | -2 | /
COCCCNC(=O)c1c(NC(=O)c2cccs2)sc2c1CCCC2 | 44* | -8 | -8 | 1 | -6 | 6 | 30
CCN(CC)c1ccc(N)cc1 | 64* | -6 | -6 | / | / | 3 | 39
Cc1cc(/C=N/NC(N)=S)c(C)n1-c1ccc(Cl)cc1 | 29 | 3 | 4 | -4 | -32 | 4 | /
Cc1c(Cl)c([N+](=O)[O-])nn1CCCC(=O)Nc1cccc(Cl)c1Cl | 47* | 6 | 5 | 8 | 0 | 10 | 38
O=c1cc(CN2CCCc3ccccc32)nc2sccn12 | 51* | -3 | 2 | 8 | 12 | 5 | 19
